# An excerpt weighted towards active compounds, which were near 21% of everything screened.
# HCV inh – qHTS Assay for Inhibitors of Hepatitis C Virus (HCV); Huh7.5.1 HCVcc-Cre infection, luciferase reporter, 44 h; Potency, µM (highest dose often 41.8 µM), for the others: top-dose activity change, negative = inhibition, actives largely listed as inhibitors; hit rate 3.4% among 340,000; AID 651820, 2012; note: potency is the fitted concentration of half-maximal effect; % is set by controls: 0 for no effect and ±100 for the full control effect
#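 Seed cells (1,000/well) for 4 h; treat with compound and infect with HCVcc-Cre, moi about 0.5. Incubate 44 h, then detect luciferase activity.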
# Pf growth 96h – Primary qHTS for delayed death inhibitors of the malarial parasite plastid, 96 hour incubation | P. falciparum luciferase reporter growth, 96 h | Potency, µM (series often up to 28.7 µM), without a hit: at the top dose activity change, negative = inhibition, most hits filed as inhibitors | hit rate 6.9% among 320,000 | AID 504834, 2011; note: potency is the fitted concentration of half-maximal effect; % is set by controls: 0 for no effect and ±100 for the full control effect
#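 Two-generation exposure (96 h) targets delayed-death phenotype. Reporter parasites carrying integrated firefly luciferase, in red cells at 2% hematocrit and 0.05% parasitemia final, kept at 37 C, 5% CO2; luminescence loss indicates inhibition.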
# Shiga toxin inh – A qHTS for Small Molecule Inhibitors of Shiga Toxin. Vero cells, Shiga toxin protein synthesis inhibition reporter. hit rate 9.2% among 290,000. AID 2315, 2010. inhibition, % at 38.7 µM; in the data active = inhibition mostly above about 28%, no sharp cut-off; inactive = mostly below about 43%; note: 0% is about no effect
# CHX counter – Cycloheximide Counterscreen for Small Molecule Inhibitors of Shiga Toxin; cell reporter, cycloheximide protein synthesis inhibition counterscreen; max response, %; hit rate 12% among 300,000; in the data active = max response mostly above about 13%, no sharp cut-off; inactive = mostly below about 14%; note: read at 38.3 µM for the half of the compounds with a filed dose; 0% is about no effect
# Pf growth 48h – Primary qHTS for delayed death inhibitors of the malarial parasite plastid, 48 hour incubation | P. falciparum luciferase growth in erythrocytes, 48 h | Potency, µM (series often up to 28.7 µM), for inactives: top-dose activity change, negative = inhibition, actives largely listed as inhibitors | hit rate 5.9% among 310,000 | AID 504832, 2011; note: potency is the fitted concentration of half-maximal effect; % is set by controls: 0 for no effect and ±100 for the full control effect
#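 First compound was added to culture medium, then infected red cells at 0.1% parasitemia and 2% hematocrit (final). After incubation at 37 C under 5% CO2, luciferase detection reagent was dispensed and light output recorded.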
# HCMV inh – qHTS Assay for inhibitors of the human cytomegalovirus (HCMV); activity change, negative = inhibition, % at 57.5 µM; HFF cells, HCMV-luciferase reporter, 72 h; active compounds read low; hit rate 4.5% among 410,000; in the data active = activity change below about -60%; inconclusive = no clear call, values can overlap the other calls; inactive = above about -39%; note: % is set by controls: 0 for no effect and ±100 for the full control effect
#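 Luciferase read-out from HCMV-luciferase-infected HFFs (MOI 1 PFU/cell) 72 h post infection at 37C; compounds added after 16 h cell attachment; activity normalized between buffer-only basal and Salinomycin (10uM) inhibitor controls.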
# Active calls of the source: *; ? = inconclusive; . = no result shown; ! = a repeat was not active; [ ] = another dose, or the depositor's remark. Unless noted, calls come from the whole dose curve; as a rule, active = well fitted inhibition curve with a large enough effect; inconclusive = small, poorly fitted or top-dose-only effect, or another doubt; inactive = no such curve, though single readings can be large or run the other way.
SMILES,HCV inh,Pf growth 96h,Shiga toxin inh,CHX counter,Pf growth 48h,HCMV inh
O=C1C(Cc2ccccc2)C(c2ccccc2)N1c1ccccc1 (stereo not drawn),-1.7%,10.4µM*,-16.8,-3.5,?,-4.6
Cc1cc(C)nc(Nc2nc3ccccc3o2)n1,-16.0%,0.2%,45.3*,27.4*,?,68.0
CCCCOC(=O)Oc1ccc2c(=O)c(Oc3cc(C)cc(C)c3)coc2c1,15.9%,2.0%,-9.9,-1.3,12.4%,11.7
COc1cc2c(cc1O)C[C@H]1NCCc3cc4c(c-2c31)OCO4,10.9%[8.37 µM],?,-16.3,-2.3,?,-84.0*
O=C(NCCOc1ccccc1F)C1CCC(=O)N(CC2CCCCC2)C1 (stereo not drawn),3.0%,13.2%,4.5,-1.8,-12.8%,-31.1
O=C(c1cnc(N2CCOCC2)c2ccccc12)N1CCN(c2ccccc2)CC1,.,.,.,.,.,-20.7
O=C(NC1CCSc2ccccc21)c1c(F)cccc1Cl (stereo not drawn),-2.5%,?,-4.3,-2.1,-6.5%,-6.5
S=C(SCc1cc(Cl)cc2c1OCOC2)N1CCSCC1,.,.,.,.,.,52.2
CCCN(CCC)CCCNC(=O)Cn1cnc2sc(C)c(S(=O)(=O)N3CCCCC3)c2c1=O,11.8%,1.3%,-6.9,-3.4,?,-70.6*!
c1ccc(COc2ccccc2CNC2CCCC2)cc1,?,5.22µM*,11.3,-4.9,?,-26.5
O=C(Cc1ccc(NC(=O)C2CCCN(C(=O)C3CCC3)C2)cc1)Nc1cccc(C(=O)N2CCCCC2)c1 (stereo not drawn),?,.,.,.,.,13.6
CC(C)CC(NC(=O)C1CCCCC1)C(=O)NC(C)c1ccccc1 (stereo not drawn),-8.0%,29.8%,-2.5,8.4,-22.3%,-34.7
CC1(C(=O)Nc2ccccc2)CCN1C(=O)C1(c2ccccc2)CC1 (stereo not drawn),.,.,.,.,.,15.1
CCCCS(=O)(=O)N1C2=NC(C(=O)OC)=C(C(=O)OC)[C@@H]3N(C)c4ccc(OC)cc4[C@]23C[C@H]1C(=O)OC,-11.9%[8.37 µM],?,-3.6,6.8,10.4µM*,.
Cc1cccc(CN2CCC(CNC(=O)CSc3cc(=O)n(C)c4cc(Cl)ccc34)CC2)c1,?,88.3%,3.3,-1.4,-1.2%,-27.0
Oc1c(N=NC(=S)Nc2ccccc2F)c2ccccc2n1Cc1ccccc1,?,6.9%,-3.2,2.0,?,-20.1
Nc1ccc(C(=O)OCC(=O)Nc2ccc3c(c2)OCO3)cc1[N+](=O)[O-],?,4.4%,16.7,20.3*,5.6%,10.3
CCOC(=O)C(C)NC(=O)C1CCN(c2ncnc3c2nc2n3CCCCC2)CC1 (stereo not drawn),.,.,.,.,.,-84.5*
Cc1ccc(-n2nnnc2SCC(=O)N2CCc3ccccc3C2)c(C)c1,12.6µM*,13.1µM*,9.8,0.7,?,-3.6
O=C(Nc1ccc(Cl)cc1C(=O)NCc1cccnc1)c1ccc(Cl)cc1Cl,?,3.29µM*,-6.1,-3.1,8.28µM*,?
CC(=O)c1cccc(NC(=O)NCc2ccc3c(c2)OCO3)c1,-8.7%,3.7µM*,-6.0,12.7,1.3%,-1.7
O=C(Nc1ccc(Cl)c(Cl)c1)Nc1ccccc1C(=O)O,-9.4%,41.6%,41.1,29.8*,117.5%,-79.2*
CCOn1c(=O)c(-c2ccccc2)[n+]([O-])c2ccccc21,4.6%,5.4%,-1.8,-2.0,.,-17.2
CCN1CCN(C(=O)c2ccc(-c3nc4ccccc4s3)s2)CC1,?,322.2%,103.5*,42.1*,436.2%,-33.0
O=C1C(NS(=O)(=O)c2cccs2)=C(N2CCN(c3ccccc3)CC2)C(=O)c2ccccc21,10.6%,.,44.1*,11.3,?,-7.5
SMILES,HCV inh,Pf growth 96h,Shiga toxin inh,CHX counter,Pf growth 48h,HCMV inh
CCc1cc2c(N3CCN(c4ccccc4)CC3)ncnc2s1,8.91µM*,-3.3%,-22.1,-1.1,-0.5%,-70.0*
COc1ccc(N2CCN(CCC(O)c3ccc4ccccc4c3)CC2)cc1 (stereo not drawn),-5.5%,-14.1%,8.7,1.0,3.29µM*,-7.2
COc1ccc(C2C(C(=O)N3CCC4(CC3)OCCO4)CC(=O)N2c2ccc(OC)cc2)cc1 (stereo not drawn),21.0%,.,-7.0,-1.8,11.7µM*,.
C=C(C)c1cccc(C(C)(C)NC(=O)N2CCOCC2)c1,21.3%,.,-2.9,-2.9,-5.2%,-1.4
CCCNC(=O)c1n[nH]c2c1CC(C(C)(C)CC)CC2 (stereo not drawn),1.1%,?,.,.,?,-19.4
CN1CCN(C2Cc3cc(Cl)ccc3Sc3cc(F)ccc32)CC1 (stereo not drawn),?,.,.,.,.,-77.5*
Cc1ccc(NC(=O)C2CC(O)CN2C(=O)Oc2ccccc2)c(C)c1 (stereo not drawn),-3.3%,?,-15.1,-0.1,28.8%,25.7
C#CCOc1ccccc1C(=O)NNc1ccc([N+](=O)[O-])cc1[N+](=O)[O-],.,.,.,.,.,44.8
Cc1nn(-c2ccccc2)c(Cl)c1C(=O)OCC(=O)NCCc1ccc(S(N)(=O)=O)cc1,3.9%,?,.,.,?,-7.9
CC(C)C(c1nnnn1Cc1cccs1)N1CCN(C2CCCC2)CC1 (stereo not drawn),3.5%,?,-20.1,0.1,-1.5%,27.4
CN(C)c1ccc(CC(=O)N2CCCC(c3cc(C(=O)Nc4ccc(C(C)(C)C)cc4)no3)C2)cc1 (stereo not drawn),.,.,.,.,.,-74.9*
O=C(NCC(c1ccccc1)c1ccccc1)c1nn(-c2ccccc2Cl)nc1CO,.,.,.,.,.,-92.4*
Cc1cccc(C)c1OCC(O)CN(Cc1ccccc1O)C1CCCCC1 (stereo not drawn),?,0.262µM*,21.9,-1.9,0.262µM*,-69.1*
CS(=O)(=O)Nc1cccc(-c2cc(NC=O)c3ncc(-c4ccc(F)cc4)n3c2)c1,.,.,.,.,.,41.4
Cn1c(=O)c(/C=C/c2ccccc2)nc2ccccc21,6.4%,-44.2%,73.5*,34.2*,106.4%,229.8
Cc1nn(-c2ccccc2)c2c1C(c1ccc([N+](=O)[O-])cc1)C(C#N)=C(N)O2 (stereo not drawn),5.1%,4.7%,-5.9,3.4,59.2%,-14.9
CCCCc1ccc(N=N/C(C(=O)Nc2cc(OC)c(NC(C)=O)cc2OC)=C(/C)O)cc1,13.3%,4.65µM*,-9.0,-1.6,?,29.7
COc1ccc(CNC(=O)CSc2ncc3c(n2)-c2cc(Cl)ccc2N(C)S3(=O)=O)cc1,.,.,.,.,.,-1.4
O=C(COc1ccccc1[N+](=O)[O-])c1ccccc1,1.7%,-8.2%,25.2,24.9*,?,-16.1
CCCN1CCC(=NNc2ccc(S(=O)(=O)N3CCOCC3)cc2[N+](=O)[O-])CC1,?,?,4.8,1.8,-4.0%,-73.1*

# From PubChem BioAssay
